In PubChem BioAssay:
The source made the active and inactive calls.

Experiments:
[1] = anti-His antibody binders, primary screen, artefact control for SMM control protein annotation, biochemical, small-molecule microarray, 635 nm fluorescence (AID 1128); conditions: anti-His Alexa647 antibody binding, higher = more signal;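 note: score merges feature fluorescence with signal-to-noise for each printed compound spot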
[2] = test system: Human papillomavirus type 1a E7 protein (residues 1-88); test: HPV1a E7 small-molecule binders, primary screen, biochemical, small-molecule microarray, residues 1-88, 635 nm (AID 1129); conditions: small-molecule microarray binding, fluorescence 635 nm; higher = more signal
[3] = molecular target: Focal adhesion kinase 1 (Homo sapiens) (UniProt Q05397); test: small-molecule microarray binders of FAK, primary screen, biochemical, 635/667 nm fluorescence, BSA, DTT (AID 1130); conditions: PTK2 binding, 635 nm fluorescence, higher = more signal;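 note: composite of spot emission at 667 nm and signal to noise over triplicate slides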
[4] = test system: Fibrinogen (Alexa647-labelled); test: fibrinogen binders on compound microarrays, profiling panel, artefact control for SMM control-protein annotation, biochemical, small-molecule microarray, 635/667 nm fluorescence (AID 1131); conditions: fibrinogen-A647 binding fluorescence, higher = more signal;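 note: z-score merges 667 nm fluorescence with per-spot signal-to-noise over triplicate slides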
[5] = molecular target: Follistatin (Homo sapiens) (UniProt P19883); test: follistatin binders on small-molecule microarrays, primary screen, biochemical, small-molecule microarray, 635/667 nm fluorescence (AID 1132); conditions: FST binding, 635 nm fluorescence, higher = more signal
[6] = molecular target: Fibroblast growth factor 2 (Homo sapiens) (UniProt P09038); test: FGF2 binders on small-molecule microarrays, primary screen, biochemical, small-molecule microarray, 635/667 nm fluorescence (AID 1133); conditions: small-molecule microarray binding, FGF2, fluorescence 635/667; higher = more signal
[7] = mitochondrial membrane potential change in A549 cells, profiling panel, cell-based, JC-1 fluorescence, basal, 24 h, 100 nL (AID 1138); conditions: higher = more signal;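 note: A549 lung adenocarcinoma cells under basal conditions with no added stimulus; test concentration not given here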
Lefty1 = Lefty1 binders on small-molecule microarrays, primary screen, biochemical, small-molecule microarray, 635/667 nm fluorescence (AID 1139); conditions: small-molecule microarray binding, fluorescence 635/667; higher = more signal
[8] = test system: wheat germ agglutinin (Triticum aestivum), Alexa647-labelled; test: wheat germ agglutinin binders on compound microarrays, profiling panel, artefact control for SMM control-protein annotation, biochemical, small-molecule microarray, 635/667 nm fluorescence (AID 1140); conditions: WGA-A647 binding, 635 nm fluorescence, higher = more signal;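 note: score merges 667 nm feature emission with signal to noise over triplicate slides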
[9] = molecular target: Luciferin 4-monooxygenase (Photinus pyralis) (UniProt P08659); test: firefly luciferase enzyme inhibitors, primary screen, biochemical, luminescence, purified enzyme, 2006 set (AID 1141); conditions: SteadyGlo luminescence, 30 min, higher = more signal, called active from +8 up or from −8 down;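 note: cell-free assay with purified firefly luciferase at 100 ng per well in PBS; test concentration not given here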
Luciferin 4-monooxygenase (Photinus pyralis), sequence (P08659 whole entry, looked up): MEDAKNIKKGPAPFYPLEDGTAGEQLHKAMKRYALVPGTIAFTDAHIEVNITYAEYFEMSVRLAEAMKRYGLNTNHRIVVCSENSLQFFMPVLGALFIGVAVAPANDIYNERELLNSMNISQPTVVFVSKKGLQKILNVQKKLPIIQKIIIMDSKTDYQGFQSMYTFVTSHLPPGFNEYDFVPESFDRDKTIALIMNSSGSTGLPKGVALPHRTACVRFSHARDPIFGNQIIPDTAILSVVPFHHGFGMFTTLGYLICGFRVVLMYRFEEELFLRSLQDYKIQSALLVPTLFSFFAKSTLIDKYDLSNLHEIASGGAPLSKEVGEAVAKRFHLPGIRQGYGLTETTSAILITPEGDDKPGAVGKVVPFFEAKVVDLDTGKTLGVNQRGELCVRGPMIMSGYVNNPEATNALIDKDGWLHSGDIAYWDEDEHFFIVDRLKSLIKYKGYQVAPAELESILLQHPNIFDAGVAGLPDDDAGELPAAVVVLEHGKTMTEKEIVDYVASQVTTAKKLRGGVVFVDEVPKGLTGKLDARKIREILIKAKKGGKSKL

Follistatin (Homo sapiens), sequence (P19883 whole entry, looked up): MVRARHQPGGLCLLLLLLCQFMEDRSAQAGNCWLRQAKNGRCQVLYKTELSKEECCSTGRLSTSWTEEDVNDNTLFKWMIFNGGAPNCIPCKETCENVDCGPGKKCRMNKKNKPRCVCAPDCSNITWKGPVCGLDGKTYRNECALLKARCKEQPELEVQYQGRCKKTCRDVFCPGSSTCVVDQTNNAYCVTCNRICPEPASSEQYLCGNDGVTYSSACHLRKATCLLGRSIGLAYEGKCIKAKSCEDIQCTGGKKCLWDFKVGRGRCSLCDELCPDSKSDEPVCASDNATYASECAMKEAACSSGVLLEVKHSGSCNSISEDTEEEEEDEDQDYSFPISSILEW
Fibroblast growth factor 2 (Homo sapiens), sequence (P09038 whole entry, looked up): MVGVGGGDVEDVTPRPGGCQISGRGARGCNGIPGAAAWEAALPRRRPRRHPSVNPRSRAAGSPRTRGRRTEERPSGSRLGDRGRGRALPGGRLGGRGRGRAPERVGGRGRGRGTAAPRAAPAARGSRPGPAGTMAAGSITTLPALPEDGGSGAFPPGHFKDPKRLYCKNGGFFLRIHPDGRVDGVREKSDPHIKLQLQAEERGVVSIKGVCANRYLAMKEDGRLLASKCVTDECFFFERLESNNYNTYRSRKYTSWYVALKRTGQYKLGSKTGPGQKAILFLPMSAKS
Focal adhesion kinase 1 (Homo sapiens), sequence (Q05397 whole entry, looked up): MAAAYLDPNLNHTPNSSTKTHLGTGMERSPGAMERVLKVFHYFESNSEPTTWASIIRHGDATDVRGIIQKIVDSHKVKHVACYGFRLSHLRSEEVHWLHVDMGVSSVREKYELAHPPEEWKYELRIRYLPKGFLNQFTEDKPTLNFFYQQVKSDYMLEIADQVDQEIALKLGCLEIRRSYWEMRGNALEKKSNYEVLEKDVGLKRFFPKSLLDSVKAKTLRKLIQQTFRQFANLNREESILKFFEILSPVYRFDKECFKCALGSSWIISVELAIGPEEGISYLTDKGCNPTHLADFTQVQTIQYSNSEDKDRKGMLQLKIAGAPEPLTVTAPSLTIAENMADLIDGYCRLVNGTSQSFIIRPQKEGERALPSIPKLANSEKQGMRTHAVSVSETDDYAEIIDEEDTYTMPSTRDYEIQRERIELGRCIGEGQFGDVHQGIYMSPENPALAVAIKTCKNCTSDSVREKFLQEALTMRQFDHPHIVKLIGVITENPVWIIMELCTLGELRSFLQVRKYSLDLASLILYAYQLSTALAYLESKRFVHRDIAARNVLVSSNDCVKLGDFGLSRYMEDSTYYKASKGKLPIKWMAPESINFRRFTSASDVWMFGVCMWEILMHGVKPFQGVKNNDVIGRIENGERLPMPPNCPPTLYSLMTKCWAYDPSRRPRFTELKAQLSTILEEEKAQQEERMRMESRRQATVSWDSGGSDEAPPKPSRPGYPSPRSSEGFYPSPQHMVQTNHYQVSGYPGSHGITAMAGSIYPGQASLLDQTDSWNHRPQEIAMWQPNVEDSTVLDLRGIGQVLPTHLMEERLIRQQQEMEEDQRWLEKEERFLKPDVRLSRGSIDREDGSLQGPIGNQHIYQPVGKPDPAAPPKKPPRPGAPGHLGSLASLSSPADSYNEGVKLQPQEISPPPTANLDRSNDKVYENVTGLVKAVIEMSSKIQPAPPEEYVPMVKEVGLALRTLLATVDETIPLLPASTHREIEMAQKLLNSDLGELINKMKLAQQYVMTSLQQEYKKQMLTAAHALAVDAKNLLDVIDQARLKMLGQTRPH

| SMILES | composite z-score [1] | composite z-score [2] | composite z-score [3] | composite z-score [4] | composite z-score [5] | composite z-score [6] | z-score [7] | composite z-score (Lefty1) | composite z-score [8] | z-score [9] |
| --- | --- | --- | --- | --- | --- | --- | --- | --- | --- | --- |
| Cc1ccccc1C(O)C1C=CC2C(=O)N(c3ccccc3)C(=O)C2N1Nc1ccc([N+](=O)[O-])cc1 (stereo not given) | 1.48 | 1.21 | 0.533 | 1.01 | 1.23 | 1.06 | -0.752 | 0.0122 | 0.515 | 1.18 (inactive) |
| CC(C)CNC(=O)[C@@]1(c2ccc([N+](=O)[O-])cc2)CC(=O)N(C2CCCCC2)[C@@H]1c1ccc(CO)cc1 | 1.91 | 1.23 | -0.0282 | 0.583 | 0.536 | 1.04 | 0.214 | -0.35 | 0.29 | -0.977 (inactive) |
| NC(=O)[C@H]1[C@@H]2C(=O)O[C@@H](c3ccccc3)[C@@H](c3ccccc3)N2[C@@H](c2ccc(O)cc2)[C@]12C(=O)Nc1ccc(C#CC3=CCCCC3)cc12 | 2.5 | 1.2 | 0.985 | 0.587 | 0.959 | -0.004 | -1.96 | 0.542 | 0.548 | -0.784 (inactive) |
| CN1C(=O)[C@@H]2[C@@H](CC(COc3ccccc3)=C([C@H](O)CCc3ccccc3)[C@@H]2CO)C1=O | -0.203 | -0.438 | -0.147 | -0.163 | 0.009 | 0.364 | 2.02 | -0.0412 | 0.488 | -1.4 (inactive) |
| CCOC(=O)C[C@H]1[C@H](OC(=O)c2cc3ccccc3oc2=O)[C@@H](NC(=O)c2ccc3ccccc3c2)c2cc(OCCCO)ccc2N1C(=O)Cc1ccc(OC)cc1 | -0.017 | 0.743 | 0.307 | 0.932 | 0.911 | 0.518 | -0.167 | 0.631 | 0.664 | 0.842 (inactive) |
| CCCCC(=O)N(CCN1CCOCC1)[C@@H]1CC(C(=O)NCCO)=C[C@H](Oc2c(I)cc(CO)cc2OC)[C@H]1O | 0.438 | 0.358 | -0.444 | -0.0237 | 0.328 | 0.902 | 0.809 | 0.612 | 0.0626 | -0.658 (inactive) |
| C=CCC(OC(C)=O)[C@@H]1[C@@H](N(Cc2cccc3ccccc23)C(=O)c2ccc(-c3ccccc3)cc2)c2cc(OCCCO)ccc2N1C(=O)c1ccc(-c2ccccc2)cc1 (stereo not given in full) | -0.811 | 0.488 | -0.132 | -0.123 | 0.353 | -0.0952 | 0.758 | 0.0683 | 0.204 | -0.0873 (inactive) |
| C=CCNC(=O)[C@@H]1[C@H]2C(=O)O[C@H](c3ccccc3)[C@H](c3ccccc3)N2[C@H](c2ccc(OCCO)cc2)[C@@]12C(=O)N(C(=O)OCCOC)c1ccc(C#CCCO)cc12 | 0.32 | 1.17 | 1.12 | 0.736 | 1.33 | 0.482 | -0.295 | 1.1 | 0.719 | -11.1 (active) |
| CC(C)(C)OC(=O)CC[C@]1(C(=O)N2CCCCC2)COC(c2ccc(OCCCO)cc2)=N1 | 2.11 | 1.23 | 0.857 | 1 | 0.778 | -0.0857 | -0.29 | 0.197 | 1.12 | -0.3 (inactive) |
| CN1C=C(C(=O)OCCS(C)(=O)=O)C(C(=O)OCCS(C)(=O)=O)=CC(c2ccc(CO)cc2)=CC1c1cccs1 (stereo not given) | 1.48 | 0.577 | 0.0037 | 0.983 | 0.793 | 0.509 | 2.1 | 0.644 | 0.21 | -1.63 (inactive) |
| CC(C)C(CO)N1C(=O)[C@@H]2[C@H]3C(=O)OCC=C[C@H]3OC23C=CCN(C(C)(C)C)C(=O)[C@@H]13 (stereo not given in full) | -0.54 | -1.09 | -0.513 | -0.0751 | 0.277 | -0.405 | -1.76 | 0.503 | -0.0676 | -0.159 (inactive) |
| C#C[C@@H](CC)O[Si](C#CCCCC#N)(C(C)C)C(C)C | 2.55 | 0.0253 | 0.278 | -0.014 | -0.295 | 0.895 | 0.168 | 0.232 | -0.0711 | -0.732 (inactive) |
| C=CCC(OC(C)=O)[C@@H]1[C@@H](N(Cc2cc3ccccc3o2)C(=O)c2ccc(-c3ccccc3)cc2)c2cc(OCCCO)ccc2N1C(=O)Cc1ccc(OC)cc1 (stereo not given in full) | -0.289 | -0.27 | -0.19 | 0.457 | 0.453 | 0.245 | 0.64 | 0.16 | 0.307 | -0.189 (inactive) |
